U2OS ROS induce: raises reactive oxygen species in U2OS cancer cells | 46,000 compounds, 2% hits | AID 624156 | U2OS ROS induction, H2DCF-DA fluorescence | ROS induction (% of piperlongumine), % at 10 µM; in the data active = ROS induction above about 79%, passing the limit was not always enough
Hits are given with their value; . = inactive. Only a selection was taken, and hits are over-represented in it overall.

SMILES	U2OS ROS induce
C[C@H](CO)N1C[C@H](C)[C@H](CN(C)C(=O)Nc2ccc3c(c2)OCO3)Oc2ncc(-c3cccc(C(F)(F)F)c3)cc2C1=O	.
O=C1C(=O)N(CCCN2CCOCC2)C(c2cccnc2)C1C(=O)c1cc2ccccc2o1 (stereo not given)	.
Cc1nc(NCCc2ccccc2)c2c3c(sc2n1)CCCC3	127
CNC(=O)CN(c1cccc(Cl)c1Cl)S(=O)(=O)c1ccc(C)cc1	.
C[C@H]1CN([C@@H](C)CO)C(=O)c2cccc(NC(=O)c3cnccn3)c2O[C@@H]1CN(C)Cc1ccccc1	.
Cc1c(C(=O)NCc2ccc(N3CCN(C)CC3)cc2)cnn1-c1ccc(Cl)cc1	.
Cc1ccc(Cc2cc(C)n[nH]c2=O)cc1	.
O=S(=O)(c1ccc(Cc2ccc(S(=O)(=O)N3CCCCC3)cc2)cc1)N1CCCCC1	.
COc1ccc(NC2=Nc3ccccc3CCC2)cc1	.
C[C@H](CO)N1C[C@H](C)[C@H](CN(C)Cc2ccccc2)Oc2ccc(NS(=O)(=O)c3ccc(Cl)cc3)cc2CC1=O	.
Cc1cccc(C(=O)Nc2cccc(OCC(=O)O)c2)c1	.
Cn1c(CSCc2ccccc2)c(C#N)c2ccccc21	.
C=C(CO)C(=O)O[C@H]1C[C@H]2C(=C)C[C@H](OC(=O)C(=C)CO)[C@H]3C(=C)C(=O)O[C@@H]3[C@H]2C1=C	115
O=C(CSc1nc2ccccc2c2nc3ccccc3n12)NCCc1ccccc1	.
O=C(O)CCCCCC(=O)N/N=C/c1cccc(Br)c1	.
CC1CCc2sc3ncnc(NCCN4CCOCC4)c3c2C1 (stereo not given)	80
O=C(O)CCCCCC(=O)N/N=C/c1cccs1	.
C[C@H](CO)N1C[C@H](C)[C@H](CN(C)S(=O)(=O)c2ccc(F)cc2)Oc2ccc(NC(=O)Nc3ccc(F)cc3)cc2CC1=O	.
Fc1ccccc1-c1n[nH]c(=S)n1CCCN1CCOCC1	.
COc1ccc(OC)c(NC(=O)CC2NCCNC2=O)c1 (stereo not given)	.
CS(=O)(=O)N(Cc1cccc(F)c1)n1c(SCc2cccc(F)c2)nc2ccccc2c1=O	.
C=C1C(=O)O[C@@H]2[C@H]3C(=C)[C@@H](O[C@@H]4O[C@H](CO)[C@@H](OC(=O)/C=C/c5ccc(O)c(O)c5)[C@H](O)[C@H]4O)C[C@H]3C(=C)C[C@@H](O)[C@@H]12	.
CCn1c(O)c(C2=NC(=S)NC2=O)c2ccccc21	.
C[C@@H]1CCCCO[C@@H](CN(C)S(=O)(=O)c2cccs2)[C@@H](C)CN([C@H](C)CO)C(=O)c2cc(NS(=O)(=O)c3cn(C)cn3)ccc2O1	.
COc1cc2oc(-c3ccccc3)cc(=O)c2c(O)c1OC	.
SMILES	U2OS ROS induce
CCN(CC)C(=O)c1cccc(C(=O)N(CC)CC)c1	.
Cc1cc(-n2nc3ccccc3n2)c2oc(SCc3nnc(-c4ccccc4)o3)nc2c1	.
C[C@@H]1CCCCO[C@H](CN(C)C(=O)CCCN(C)C)[C@@H](C)CN([C@H](C)CO)C(=O)c2cc(NC(=O)NC3CCCCC3)ccc2O1	.
C[C@@H]1CN([C@@H](C)CO)C(=O)c2cccc(NS(=O)(=O)c3ccc(Cl)cc3)c2O[C@@H]1CN(C)C(=O)Nc1ccc(C(F)(F)F)cc1	.
Clc1ccc(-c2csc3ncnc(NCCN4CCOCC4)c23)cc1	139
Cc1ccc(S(=O)(=O)NCC(=O)Nc2ccc(I)cc2)cc1	.
COc1ccc(S(=O)(=O)N(C)C[C@H]2Oc3ccc(NC(=O)Nc4ccc(F)cc4)cc3CC(=O)N([C@@H](C)CO)C[C@@H]2C)cc1	.
FC(F)(F)c1cccc(Nc2ncnc3sc4c(c23)CCC4)c1	116
COC(=O)COc1cccc(NC(=O)c2ccc(-c3ccccc3)cc2)c1	84
CSc1nnc2c(n1)OC(C1CC=C(C)CC1)Nc1ccccc1-2 (stereo not given)	103
COc1ccccc1OCC(=O)Nc1cccc(-c2nnc(-c3ccccc3)o2)c1	.
O=C(N/N=C/c1ccc(F)cc1)c1ccccc1O	.
C[C@@H]1CN([C@H](C)CO)C(=O)CCCn2cc(nn2)CO[C@H]1CN(C)Cc1cccc2c1OCCCO2	.
C[C@@H]1CCCCO[C@@H](CN(C)C(=O)CCCN(C)C)[C@@H](C)CN([C@H](C)CO)C(=O)c2cc(NS(=O)(=O)c3ccc(F)cc3)ccc2O1	.
Cc1ccc(/C=N/NC(=O)c2ccc(C(=O)NO)cc2)o1	.
O=C1O[C@H](c2ccccc2)[C@H](c2ccccc2)N2[C@H]1[C@@H](C(=O)NC[C@H](O)c1ccccc1)[C@]1(C(=O)Nc3ccc(C#CC4=CCCCC4)cc31)[C@H]2c1ccccc1OCCO	.
Cc1noc(C)c1NC(=O)Nc1cccc2c1O[C@@H](CN(C)Cc1ccc(-c3ccccc3)cc1)[C@@H](C)CN([C@@H](C)CO)C2=O	.
COC(=O)CSc1nnc(-c2ccccc2)o1	.
CNC(=O)CS(=O)(=O)c1cn(CC(=O)N2CCCC2)c2ccccc12	.
COc1ccc(N(C)C(=O)c2cc3c(=O)oc4ccccc4c3s2)cc1	.
O=C(O)CCNCc1c(Cl)cccc1Cl	.
CCn1c(SCC(=O)Nc2ccc(Cl)cc2C)nnc1-c1ccc(Cl)cc1	.
C[C@H]1CN([C@@H](C)CO)C(=O)c2cc(NS(=O)(=O)c3cccs3)ccc2O[C@H]1CN(C)Cc1ccc(Oc2ccccc2)cc1	.
C[C@H]1CN([C@@H](C)CO)C(=O)c2cccc(NC(=O)CCCCCC(=O)Nc3ccccc3N)c2O[C@@H]1CN(C)Cc1ccc2c(c1)OCO2	107.7
Cc1ccc(S(=O)(=O)N(C)C[C@H]2Oc3ccc(NC(=O)Nc4ccc(C(F)(F)F)cc4)cc3CC(=O)N([C@H](C)CO)C[C@H]2C)cc1	.
CCCn1c2ccccc2c2nnc(SCC(=O)N3c4ccccc4Sc4ccccc43)nc21	.

Screening results (PubChem)
